# From PubChem BioAssay
# CSC inhib: blocks cancer stem cells | cancer stem cell-like cells viability, luminescence | inhibition, % at 7.5 µM | hit rate 1.1% among 300,000 | AID 2717; in the data active = inhibition above about 75%; inconclusive = no clear call, values can overlap the other calls; tested in HMLE shEcad cells
# PP1 inh: counter-screen for PP5 inhibitors: inhibitors of human PP1-alpha; P62136; purified PP1alpha, OMFP fluorescence; inhibition, % at 6.7 µM; hit rate 0.9% among 320,000;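 active = inhibition above the mean inhibition of all tested compounds plus 3 SD, computed separately for each screening campaign, cut at about 15% in these data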
# PP5 primary: inhibitors of human protein phosphatase 5 (PP5); AID 1987; hit rate 0.18% among 320,000; inhibition, % at 6.7 µM; purified PP5c, OMFP substrate fluorescence;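 active = inhibition above the campaign's mean inhibition across all tested compounds plus 3 SD, cut at about 9.5% in these data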;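 also: 0% = DMSO only and 100% = 100 µM cantharidin control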
# Beta cell apopt: beta cell apoptosis inhibition. hit rate 0.8% among 300,000. protection from apoptosis, % (concentration not given with the values). INS-1E cytokine-induced death, ATP luminescence, 48 h; percent of positive-control rescue, neutral wells zero;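 active = Every replicate reaches about 75%, or at least half do and their mean reaches it too, limit read from the data; inconclusive = At least half of replicates reach the limit but their mean does not; inactive = Under half of replicates reach the limit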;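 also: 0% = cytokine-treated negative control wells and 100% = positive control rescue; higher means more ATP so stronger rescue from cytokine killing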
# Mdm2-MdmX inh: inhibitors of human Mdm2/MdmX interaction; O15151+Q00987; SaOS-2 split-luciferase Mdm2/MdmX complementation, luminescence; inhibition, % at 8 µM; hit rate 3% among 330,000; AID 485346;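 active = inhibition of at least 50% at 8 µM in the primary screen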
# Calb FLC: affects C. albicans growth with fluconazole; hit rate 0.57% among 300,000; C. albicans CaCi-2 (fluconazole-resistant clinical isolate) + fluconazole, Alamar Blue growth, 48 h; growth inhibition, % (no concentration beside the values);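 active = growth inhibition above about 58% in most replicates, limit read from the data, passing the limit was not always enough; inconclusive = exactly half the replicates above a set limit; inactive = most replicates below a set limit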;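 also: all wells also contain fluconazole at 8 µg/ml as a sub-toxic cotreatment; 0% = median of DMSO wells and 100% = median of geldanamycin control wells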
# Mdm2-MdmX conf: confirmation of human Mdm2/MdmX interaction inhibitors | shares compounds with Mdm2-MdmX inh | Mdm2-MdmX binding, luminescent assay | inhibition, % at 8 µM | hit rate 55% among 10,000 | AID 489028; in the data active = inhibition above about 40%
# Full FLuc ctr: counter-screen for Mdm2/MdmX inhibitors: full-length luciferase. shares compounds with Mdm2-MdmX inh. SaOS-2 full-length luciferase counterscreen, luminescence. inhibition, % at 8 µM. hit rate 77% among 6,200;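 active = mean inhibition at 8 µM reaching about 37%, which flags the compound as non-specific, limit read from the data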;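 also: p53-null SaOS-2 cells with luciferase driven by a doxycycline-inducible promoter; compound on cells about two nights before reading with doxycycline added after day one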
# Starred values were filed as active, the others as inactive; ? = inconclusive; / = not tested or not shown. Sampled rows, rich in hits. Any-hit rate of the full collection: about 4.9%.
SMILES,CSC inhib,PP1 inh,PP5 primary,Beta cell apopt,Mdm2-MdmX inh,Calb FLC,Mdm2-MdmX conf,others
CC1=C(C)C(=O)C(N2CCOCC2)=CC1=O,/,/,/,/,/,-9,/,
CCN(CC)CCNC(=O)c1cc(S(=O)(=O)N2CCc3ccccc32)cn1C,-4,-3,-1,-7,25,-12,/,
CCOC(=O)C1CCN(CC(=O)N(CC(C)C)c2c(N)n(CC(C)C)c(=O)[nH]c2=O)CC1,-5,5,-1,-2,20,41,/,
CCN(c1cccc(C)c1)S(=O)(=O)c1c(C)[nH]c(C)c1C(=O)N1CCCCC1,-13,-5,1,/,40,0,/,
CN1CCCC(OC(=O)c2ccccc2F)C1 (stereo not drawn),-13,6,1,-6,9,-9,/,
CCOC(=O)c1c(NC(=O)CSc2nnc(-c3c[nH]c4ccccc34)n2CCOC)sc2c1CCCCC2,15,4,4,32,56*,-1,17,
COC(=O)c1cc(O)cc(OC)c1Oc1cc(C)cc(O)c1C(=O)O,57,0,1,89*,84*,/,46*,Full FLuc ctr=19
O=C1N/C(=N\N=C\c2cccs2)SC1Cc1cccc(Cl)c1Cl (stereo not drawn),50,0,0,4,83*,6,62*,Full FLuc ctr=58*
Cn1c(=O)n(CCc2ccccc2)c(=O)c2c1nc1n2CCCN1CCc1ccccc1,41,3,3,10,65*,-1,-4,
COc1ccc(N2CCN(S(=O)(=O)c3ccc(-c4cc(C)no4)s3)CC2)cc1,-10,-2,-1,-3,9,8,/,
Brc1nc(-c2ccccc2)nc(-c2ccccc2)c1Br,51,-1,-2,-5,79*,0,18,
COc1ccc(-c2nc(-c3ccc4c(c3)OCO4)[nH]c2-c2ccc(OC)cc2)cc1,/,3,3,33,67*,21,25,
CCC[C@H]1NC(=O)[C@H](C)N(C)C(=O)C(C)(C)C(=O)C(C)NC(=O)[C@H](Cc2ccc(OC)cc2)N(C)C(=O)[C@H](C(C)C)N(C)C(=O)CNC(=O)[C@H](CC(C)C)N(C)C(=O)CNC(=O)[C@H]([C@@H](C)CC)OC(=O)[C@H]1C (stereo partly drawn),/,/,/,/,94*,/,91*,Full FLuc ctr=5
Oc1ccc(N=Nc2ccc3c(c2)OCCO3)c2ncccc12,98*,16*,3,96*,98*,89*,87*,Full FLuc ctr=26
Cc1ccc(-c2noc(-c3ccno3)n2)cc1,-4,-6,2,/,-9,4,/,
CCc1cc2c(=O)[nH]c(N3CCCC3)nc2s1,3,-1,0,-1,-16,30,/,
Cc1ccn2c(Nc3ccccc3C)c(-c3ccncc3)nc2c1,-2,-1,0,-46,59*,29,34,
Cc1cccc(OCC(=O)Nc2ccc(N3CCN(S(C)(=O)=O)CC3)cc2)c1C,/,-2,4,9,96*,-2,25,
O=C(NC(Cc1ccccc1)C(=O)O)/C(=C\c1ccc(Cl)cc1)NC(=O)c1ccco1 (stereo not drawn),2,2,4,-18,-5,0,/,
O=C1C2C(c3ccccc3)CC=CC2[C@H](c2ccc(C(F)(F)F)cc2)N1Cc1ccccc1 (stereo partly drawn),?,7,3,21,79*,23,43*,Full FLuc ctr=63*
C=CCOc1ccc(C2/C(=C(/O)c3ccc4c(c3)CC(C)O4)C(=O)C(=O)N2CCCN2CCOCC2)cc1 (stereo not drawn),7,6,0,-4,-4,-2,/,
CCCCCCCCCn1c2c(c(=N)c3c1CCC3)CCC2,56,10,0,109*,95*,36,93*,Full FLuc ctr=55*
O=C(Nc1nc(-c2ccccc2)cs1)c1cccc([N+](=O)[O-])c1,19,2,2,5,-28,-32,/,
COc1cccc(C(=O)O/N=C(\N)c2ccccn2)c1,-9,1,-2,8,33,1,/,
O=C(NCCCn1ccnc1)c1cccc(S(=O)(=O)NCc2ccccc2)c1,22,-1,1,2,26,2,/,
CCN(CC)S(=O)(=O)c1ccc(N/N=C/c2cccnc2)nc1,8,-1,-1,-3,0,1,/,
